Laboratory results published in PubChem BioAssay (EPA / NIEHS).
“And” between values parts separate entries of the source, which are not always exact repeats. Equal entries are not always repeated. Results filed as inconclusive are left out. The source made the active and inactive calls. Rule for the calls: active = hit-call score of the fitted dose curve at least 0.9, where 1 is the maximum; inconclusive = response in the unintended direction; inactive = score below 0.9.

Tests used:
[1] = ATG_XTT_Cytotoxicity: Cytotoxicity Assessment in the Attagene TRANS-FACTORIAL HepG2 Assay (AID 2283584)
In short: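 Viability endpoint from XTT after 24 h chemical exposure of reporter-transfected human HepG2 liver cells; signal loss fitted relative to DMSO negative control.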

[2] = TOX21_p53_BLA_p2_viability: Viability Assessment in the Tox21 HCT-116 p53 Agonism Beta-lactamase Assay, Phase 2 (AID 2283591);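 note: compound exposure lasted 16 h at 37 °C; actives lower the ATP signal meaning cytotoxicity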
In short: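 HCT-116 p53-bla cells (4000/well) rested 5 h at 37C, then received compounds in DMSO (217-fold dilution) for 16 h at 37C, 5% CO2. After the CCF4 read, CellTiter-Glo was added; ATP luminescence was read after 30 min at room temperature.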

Compound	outcome [1]	outcome [2]	AC50 [2]
O=S(=O)(O)CC(O)CCl (stereo not given)	inactive	inactive	
O=C(Nc1cccc(C(F)(F)F)c1)c1cc(Br)cc(Br)c1O	inactive		747 nM (active) and 1.12 µM (active)
CC1=Nc2ccc3ccccc3c2C1(C)C		inactive	
